Many of the other results were omitted from the sample, so hits are more common in it than they were.
ALOX12 inh – Primary qHTS assay for inhibitors of human arachidonate 12S-lipoxygenase (ALOX12): Round 2 | Polyunsaturated fatty acid lipoxygenase ALOX12 (Homo sapiens), P18054 | purified 12hLO, xylenol orange hydroperoxide absorbance | Potency, µM (doses to about 108 µM), inactives show at the highest dose activity change, negative = inhibition, hits mostly inhibitors | 580,000 tested, 1.1% active | AID 1671190, 2021; further: potency means the concentration at half of the fitted maximal effect
Target sequence (P18054 whole entry, looked up): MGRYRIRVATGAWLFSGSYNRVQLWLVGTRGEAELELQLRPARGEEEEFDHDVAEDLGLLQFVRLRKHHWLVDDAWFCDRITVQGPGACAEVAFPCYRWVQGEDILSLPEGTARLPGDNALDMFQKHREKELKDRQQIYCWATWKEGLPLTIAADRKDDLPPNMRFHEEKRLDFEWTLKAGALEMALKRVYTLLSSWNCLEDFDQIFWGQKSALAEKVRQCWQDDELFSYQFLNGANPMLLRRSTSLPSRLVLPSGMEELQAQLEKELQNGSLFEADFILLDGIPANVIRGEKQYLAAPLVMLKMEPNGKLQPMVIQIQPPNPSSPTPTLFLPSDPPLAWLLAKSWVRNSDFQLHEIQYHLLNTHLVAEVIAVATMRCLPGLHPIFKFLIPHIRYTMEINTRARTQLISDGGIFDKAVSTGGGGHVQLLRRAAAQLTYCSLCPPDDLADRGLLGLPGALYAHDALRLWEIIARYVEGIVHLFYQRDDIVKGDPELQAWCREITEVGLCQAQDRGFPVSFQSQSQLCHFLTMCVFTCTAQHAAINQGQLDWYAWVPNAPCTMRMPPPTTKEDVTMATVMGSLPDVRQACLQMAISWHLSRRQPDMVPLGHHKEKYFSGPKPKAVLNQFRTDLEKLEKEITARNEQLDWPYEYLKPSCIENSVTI
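Hydroperoxide product was detected by ferrous iron/xylenol orange as the 573 to 405 nm absorbance ratio. Arachidonic acid at 40 uM (final) was turned over for 30 min at room temperature by 150 nM human 12hLO, pH 7.0 Hepes buffer, after 15 min compound preincubation.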
HT1080NT lethal – qHTS for induction of synthetic lethality in tumor cells producing 2HG: qHTS for the HT-1080-NT fibrosarcoma cell line; HT-1080-NT fibrosarcoma viability, CellTiter-Glo ATP luminescence, 48 h; Potency, µM (series often up to 46.1 µM), for the others: top-dose activity, negative = less viability, usual class: cytotoxic; 360,000 tested, 1.6% active; AID 686970, 2013;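 further: NT is the 2HG producing partner of a matched IDH1 knockdown line; potency means the concentration at half of the fitted maximal effect; 0% = DMSO-treated cells and -100% = media-only wells without cells; nearly all actives have a fitted effect of over 55% in size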
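Fibrosarcoma NT cells, 750 per well in 5% FBS RPMI, were exposed to compound for 48 hours. Viability: CellTiter-Glo luminescence.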
IL1B secr inh – qHTS for Inhibitors of Inflammasome Signaling: IL-1-beta AlphaLISA Primary Screen; 360,000 tested, 4.7% active; AID 743279, 2014; THP-1 LPS/ATP IL-1B secretion, AlphaLISA, 16 h; stronger effect = lower value; activity change, % at 57.5 µM; in the data active means activity change below about -50%; inconclusive means mostly about -30% to -49%
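THP-1 cells pretreated 1 hr with compounds (up to 57.5 uM final), then stimulated with LPS (250 ng/mL final) plus ATP (1.25 mM final); secreted IL-1B measured by AlphaLISA after 16 hr, decreased signal indicating inhibition.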
DT40 TDP1 CPT – qHTS for Inhibitors of human tyrosyl-DNA phosphodiesterase 1 (TDP1): qHTS in cells in presence of CPT; chicken DT40 Tdp1-/-;hTDP1 cells + 20 nM CPT, ATP luminescence, 48 h; Potency, µM (series often up to 46.2 µM), for inactives: top-dose activity change, negative = growth inhibition, actives largely listed as inhibitors; 420,000 tested, 12% active; AID 686979, 2013; further: potency means the concentration at half of the fitted maximal effect; nearly all actives have a fitted effect of over 55% in size
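Cell growth measured by CellTiter-Glo luminescence after a minimum 48 h, 37 C compound exposure with 20 nM CPT in Tdp1-knockout DT40 cells stably expressing hTDP1, seeded 400/well; qHTS titration format.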
HT1080 IDH1KD tx – qHTS for induction of synthetic lethality in tumor cells producing 2HG: qHTS for the HT-1080-IDH1KD cell line | Potency, µM (highest dose often 46.1 µM), without a hit: at the top dose activity, negative = toxicity, hits mostly cytotoxic | HT-1080 IDH1 knockdown viability, ATP luminescence, 48 h | 360,000 tested, 2% active;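 further: potency means the concentration at half of the fitted maximal effect; 0% = DMSO wells and -100% = cell-free medium wells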
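HT-1080-IDH1KD cells (IDH1 knocked down), 750/well in RPMI with 5% FBS, treated with compound 48 h at 37 degrees C. Viability by CellTiter-Glo luminescence, normalised to DMSO and no-cell wells; concentration-response curves classed.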
TDP1 cell noCPT – qHTS for Inhibitors of human tyrosyl-DNA phosphodiesterase 1 (TDP1): qHTS in cells in absence of CPT; Potency, µM (highest dose often 46.2 µM), without a hit: top-dose activity change, negative = growth inhibition, actives largely listed as inhibitors; 420,000 tested, 15% active; DT40 Tdp1-/- hTDP1 cells, no CPT, ATP luminescence, 48 h; further: potency means the concentration at half of the fitted maximal effect; nearly all actives have a fitted effect of over 55% in size
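Growth of hTDP1-complemented DT40 Tdp1-knockout cells is measured by ATP luminescence after at least 48 hr compound exposure at 37 °C, with DMSO substituting for the 20 nM CPT used in the parallel screen.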
Numbers without * were called inactive; ? = inconclusive; nt = not tested or not shown. Unless noted, the call rests on the fitted dose curve; in most records, active means well fitted curve in the direction sought with a large enough effect; inconclusive means small, poorly fitted or top-dose-only effect, or another doubt; inactive means no such curve, though single readings can be large; an effect the other way counts as inactive or inconclusive. Unless noted, on the % scale 0 is the no-effect control and ±100 the full control effect.

SMILES	ALOX12 inh	HT1080NT lethal	IL1B secr inh	DT40 TDP1 CPT	HT1080 IDH1KD tx	TDP1 cell noCPT
O=C(Nc1ccccc1C(=O)NC1CCCCC1)c1ccccc1	0%	-7%	-21	?	-13%	?
COc1nc(-c2ccccc2)cc(-c2ccc(OC)c(OC)c2)n1	-20%	-8%	-19	?	?	21µM*
Oc1c(Cl)cc(Cl)cc1/C=N/Nc1ncc(Br)cn1	27%	?	10	1.2µM*	?	1.3µM*
CCN1c2ccccc2-c2nc3ccccc3n2C1c1cccs1 (stereo not drawn)	1%	-16%	21	23µM*	-1%	13µM*
Cc1ccc(SCc2nc(-c3ccc(C(=O)NCC(C)c4ccccc4)cc3)oc2C)cc1 (stereo not drawn)	?	nt	nt	8.2µM*	nt	6.5µM*
CCc1ccc(CC)c(C(=O)Cn2c(Cl)nc3c2c(=O)n(C)c(=O)n3C)c1	-1%	nt	nt	nt	nt	nt
C=CCn1c(Oc2ccc(OC)cc2)nc2c1c(=O)n(C)c(=O)n2C	7%	nt	nt	nt	nt	nt
CC(C)NS(=O)(=O)c1ccc(OCC(=O)N2CCN(c3ccccc3F)CC2)cc1	0%	nt	nt	?	nt	15µM*
COc1cc2ncnc(NCc3ccccc3Cl)c2cc1OC	-20%	12%	-9	21µM*	17%	13µM*
COc1ccc(-c2csc3ncnc(Nc4cc(OC)cc(OC)c4)c23)cc1	-19%	nt	nt	?	nt	16µM*
Cc1noc([C@@H]2CN(Cc3ccco3)C[C@H]2CO)n1	45%	nt	nt	nt	nt	nt
Cc1cccc(C2CC(c3ccccc3)=NN2c2ccc(S(N)(=O)=O)cc2)c1 (stereo not drawn)	?	?	-22	?	?	?
CCOc1cc(C(=O)N(Cc2nc(-c3ccc(C)cc3)no2)C(C)C)cc(OCC)c1OCC	-19%	nt	nt	16µM*	nt	?
O=C(NCc1cc(C(F)(F)F)cc(C(F)(F)F)c1)C1CC(c2ccc(C(F)(F)F)cc2)=NO1 (stereo not drawn)	15%	1%	?	?	4%	?
Cc1ccsc1CN(C(=O)c1oc2ccc(F)cc2c1C)C1CCS(=O)(=O)C1 (stereo not drawn)	-20%	nt	nt	12µM*	nt	7.3µM*
